ANO1 activ – activators or potentiators of mouse TMEM16A chloride channel | Q8BHY3 | HEK293 TMEM16A/YFP-H148Q/I152L, iodide quench fluorescence; active compounds read low | B-score at 10 µM | hit rate 0.3% among 340,000;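 active means fluorescence-ratio B-score plate-corrected deviation score at least 3 library SD below zero, with starting fluorescence score within 5 deviations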;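 further: channel opened by trigger with iodide after compound preincubation; score built on the fluorescence ratio of max minus min over baseline; more negative score means more quench and so TMEM16A activation or potentiation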
Target sequence (Q8BHY3 whole entry, looked up): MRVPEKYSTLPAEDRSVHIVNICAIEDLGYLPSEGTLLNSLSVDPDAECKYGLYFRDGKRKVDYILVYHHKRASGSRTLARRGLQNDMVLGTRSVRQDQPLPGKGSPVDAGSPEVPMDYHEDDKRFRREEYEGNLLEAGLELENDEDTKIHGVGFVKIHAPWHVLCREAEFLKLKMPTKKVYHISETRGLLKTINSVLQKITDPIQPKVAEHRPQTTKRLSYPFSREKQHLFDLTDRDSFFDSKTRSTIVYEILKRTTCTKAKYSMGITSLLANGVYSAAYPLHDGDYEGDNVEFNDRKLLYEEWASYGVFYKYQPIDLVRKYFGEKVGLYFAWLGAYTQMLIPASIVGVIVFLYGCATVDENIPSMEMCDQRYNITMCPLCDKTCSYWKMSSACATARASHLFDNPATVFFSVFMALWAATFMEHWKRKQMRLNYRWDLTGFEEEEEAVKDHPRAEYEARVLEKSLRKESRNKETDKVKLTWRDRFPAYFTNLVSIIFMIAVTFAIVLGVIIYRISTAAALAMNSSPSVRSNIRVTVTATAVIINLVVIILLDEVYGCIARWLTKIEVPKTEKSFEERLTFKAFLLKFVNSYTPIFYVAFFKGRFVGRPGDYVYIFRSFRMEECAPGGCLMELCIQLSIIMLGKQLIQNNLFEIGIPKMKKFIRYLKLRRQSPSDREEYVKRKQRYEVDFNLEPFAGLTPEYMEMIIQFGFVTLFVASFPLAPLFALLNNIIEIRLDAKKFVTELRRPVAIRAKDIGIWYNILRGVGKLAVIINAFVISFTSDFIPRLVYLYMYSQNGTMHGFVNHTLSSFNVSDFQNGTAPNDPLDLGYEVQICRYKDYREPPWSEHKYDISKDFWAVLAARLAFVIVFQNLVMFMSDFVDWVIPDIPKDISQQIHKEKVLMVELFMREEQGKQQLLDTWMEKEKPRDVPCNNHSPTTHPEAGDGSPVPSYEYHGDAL
RTF Ca sens inh – cardiac RTF calcium desensitization. P19429+P45379. inhibition, % at 7.15 µM. hit rate 0.12% among 340,000. IANBD-labeled cardiac RTF, Ca2+ fluorescence;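 active means inhibition above the mean inhibition of all tested compounds plus 3 SD, cut at about 17% in these data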;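 further: assay run at fixed EC70 calcium of 1.6 mM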
cardiac RTF act – cardiac RTF calcium sensitization; P19429+P45379; hit rate 0.24% among 340,000; IANBD-labeled TnC RTF fluorescence at EC20 calcium; 0% EC20 calcium, 100% full calcium; activation, % at 7.2 µM;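 active means activation above the mean over all tested compounds plus 3 SD, cut at about 30% in these data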;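 further: rise in fluorescence read as greater calcium sensitivity of cardiac thin filaments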
CRFBP-R2 block – blocks CRF-induced signaling of the CRF-BP/CRF-R2 complex; HEK293 CRF-R2/CRF-BP, CRF-induced calcium fluorescence; AID 588475; hit rate 0.59% among 350,000; inhibition, % at 11.8 µM;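 active means inhibition of the ligand-induced calcium signal above about 50% at the single tested concentration, limit read from the data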
CRFR2-BP ag – agonists of human CRF-binding protein/CRF-R2 receptor complex. HEK293 CRF-R2/CRF-BP, calcium dye fluorescence (FLIPR); percent of saturating CRF peptide response. hit rate 0.46% among 350,000. activation, % at 13.2 µM;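 active means activation of at least 50%, plus an integration ratio under a set limit after plate pattern correction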;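 further: plate controls were neutral control wells without compound for no effect and CRF at EC100 for full effect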
ANO1 block – mouse TMEM16A channel inhibition, primary screen. hit rate 1.2% among 310,000. normalized B-score (activity score, 25-100; higher = stronger inhibition) at 10 µM. HEK293 TMEM16A/YFP iodide influx fluorescence, ionomycin. AID 588511;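 active means ratio plate-corrected score three or more library SD toward inhibition, starting fluorescence score within five deviations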;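 further: score derived from kinetic fluorescence span divided by baseline fluorescence per well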
The depositor's hits bear a star. An excerpt weighted towards active compounds, which were near 2.4% of everything screened.

Results for O=[N+]([O-])c1ccc(O)c(/C=N\N=C2c3ccccc3-c3ccccc32)c1 ?
ANO1 activ: inactive; RTF Ca sens inh: -5.9; cardiac RTF act: -4.6; CRFBP-R2 block: 73.8*; CRFR2-BP ag: 83.8*; ANO1 block: inactive

What do the screens show for `Cc1cc(C)c2c(=O)n(CC(=O)NCCCN3CCN(c4ccccc4F)CC3)sc2n1`?
CRFBP-R2 block: 19.8; CRFR2-BP ag: 0.4; ANO1 block: 100*

Results for NS(=O)(=O)c1ccc(CCNC(=O)CCCCCn2c(=S)[nH]c3ccc(Br)cc3c2=O)cc1 ?
ANO1 activ: inactive; RTF Ca sens inh: -3.5; cardiac RTF act: 0.2; CRFBP-R2 block: -20.3; CRFR2-BP ag: 3.3; ANO1 block: inactive

What do the screens show for `Cn1c(Cc2ccccc2)nnc1SCC(=O)NC1CCCCC1`?
ANO1 activ: inactive; RTF Ca sens inh: 3.2; cardiac RTF act: -2.3; CRFBP-R2 block: 28.8; CRFR2-BP ag: -1.2; ANO1 block: inactive

Results for CNC(=S)/N=C/NOCc1ccc(Cl)cc1Cl ?
ANO1 activ: inactive; RTF Ca sens inh: -3.8; cardiac RTF act: 0.6; CRFBP-R2 block: 21.9; CRFR2-BP ag: 11.6; ANO1 block: 100*

What do the screens show for `O=C(O)CCCCCN1C(=O)/C(=C/c2cn(-c3ccccc3)nc2-c2cccs2)SC1=S`?
ANO1 activ: inactive; RTF Ca sens inh: 2.3; cardiac RTF act: -9.6; CRFBP-R2 block: 13.0; CRFR2-BP ag: 9.2

What do the screens show for `CCN(CC(=O)Nc1c(F)cccc1F)C(=O)c1ccc2c(=O)n3c(nc2c1)CCC3`?
ANO1 activ: inactive; RTF Ca sens inh: -2.8; cardiac RTF act: -1.4; CRFBP-R2 block: 103.7*; CRFR2-BP ag: -0.9

How did C=CCn1c(SCc2c(C)noc2C)nc2sc(C)c(C)c2c1=O do in these assays?
ANO1 activ: inactive; RTF Ca sens inh: -1.3; cardiac RTF act: 7.7; CRFBP-R2 block: 74.0*; CRFR2-BP ag: -4.5; ANO1 block: inactive

What do the screens show for `COc1ccc(-c2nc(N3CCN(C)CC3)sc2-c2ccc(OC)cc2)cc1`?
ANO1 activ: inactive; RTF Ca sens inh: -6.8; cardiac RTF act: 5.6; CRFBP-R2 block: -24.2; CRFR2-BP ag: -0.3; ANO1 block: inactive

What do the screens show for `COC(=O)c1ccc(CSc2nc(-c3ccco3)cc(C(F)(F)F)n2)o1`?
ANO1 activ: -5.05*; RTF Ca sens inh: -3.1; cardiac RTF act: 1.0; CRFBP-R2 block: 25.3; CRFR2-BP ag: -0.8; ANO1 block: inactive

How did CCCn1c(=N)c(S(=O)(=O)c2ccccc2)cc2c(=O)n3ccccc3nc21 do in these assays?
ANO1 activ: inactive; RTF Ca sens inh: -3.3; cardiac RTF act: 1.0; CRFBP-R2 block: 110.3*; CRFR2-BP ag: -4.2; ANO1 block: inactive

Results for Cc1cccc(S(=O)(=O)c2c(C)cc(C)[nH]c2=O)c1 ?
ANO1 activ: inactive; RTF Ca sens inh: 1.2; cardiac RTF act: 7.1; CRFBP-R2 block: 2.7; CRFR2-BP ag: -0.2; ANO1 block: inactive

What do the screens show for `COc1ccc2c(n1)Sc1nc3ccccc3nc1N2`?
ANO1 activ: inactive; RTF Ca sens inh: -59.3; cardiac RTF act: 30.1*; CRFBP-R2 block: -189.2; CRFR2-BP ag: 227.7*; ANO1 block: inactive

How did CCCCCNC(=O)C(C#N)c1nc2ccccc2nc1N1CCCC1 (configuration not stated) do in these assays?
ANO1 activ: inactive; RTF Ca sens inh: -11.8; cardiac RTF act: 12.0; CRFBP-R2 block: -14.8; CRFR2-BP ag: -0.1; ANO1 block: inactive

What do the screens show for `CNc1nnc(SCC(=O)c2cc(C)n(C3CC3)c2C)s1`?
ANO1 activ: inactive; RTF Ca sens inh: -5.2; cardiac RTF act: -0.7; CRFBP-R2 block: 0.7; CRFR2-BP ag: -0.2

How did CCCCCCNC(=O)C(C#N)c1nc2ccccc2nc1N1CCCC1 (configuration not stated) do in these assays?
ANO1 activ: inactive; RTF Ca sens inh: 4.7; cardiac RTF act: 38.1*; CRFBP-R2 block: -137.0; CRFR2-BP ag: 181.6*; ANO1 block: inactive

How did CCOC(=O)Nc1c(Cl)n(C)c(=O)n(C)c1=O do in these assays?
ANO1 activ: inactive; RTF Ca sens inh: -2.7; cardiac RTF act: 2.8; CRFBP-R2 block: -4.4; CRFR2-BP ag: 2.5; ANO1 block: inactive

Results for COc1ccc(O[C@H]2C=C[C@@H](c3ccccc3)O[C@@H]2COC(=O)CC/C(C)=N/OC[C@@H](O)COCc2ccco2)cc1 ?
ANO1 block: 25*

What do the screens show for `Cc1ccc(S(=O)(=O)NC(=O)N2CCCC2)cc1`?
ANO1 activ: inactive; RTF Ca sens inh: -2.8; cardiac RTF act: -3.4; CRFBP-R2 block: 2.7; CRFR2-BP ag: -2.4

What do the screens show for `Cn1cc(C(=O)Nc2ccc(F)c(Cl)c2)cn1`?
ANO1 activ: inactive; RTF Ca sens inh: -10.1; cardiac RTF act: 6.8; CRFBP-R2 block: 1.6; CRFR2-BP ag: 0.6; ANO1 block: inactive

Results for CC1(c2ccc(OC(F)F)cc2)NC(=O)N(CC(=O)Nc2ccccc2)C1=O (configuration not stated) ?
ANO1 activ: -10.2*; RTF Ca sens inh: -5.0; cardiac RTF act: 4.7; CRFBP-R2 block: -33.7; CRFR2-BP ag: 76.1*; ANO1 block: inactive

What do the screens show for `COc1cc2c(cc1OC)C(c1ccccc1)N(C(=O)C(C)(C)C)CC2` (configuration not stated)?
RTF Ca sens inh: -2.8; cardiac RTF act: -2.0; CRFBP-R2 block: 13.2; CRFR2-BP ag: -4.4

Results for O=C1c2cccc3c(O)ccc(c23)C(=O)N1Cc1ccccc1 ?
ANO1 activ: inactive; RTF Ca sens inh: inactive; cardiac RTF act: 957.0*; CRFBP-R2 block: -195.6; CRFR2-BP ag: 247.9; ANO1 block: inactive

What do the screens show for `COc1ccc(NC(=O)c2cc(-c3ccccc3Cl)on2)cc1`?
ANO1 activ: inactive; RTF Ca sens inh: 1.5; cardiac RTF act: 1.1; CRFBP-R2 block: 2.5; CRFR2-BP ag: 0.8; ANO1 block: inactive

What do the screens show for `CCCCN1C(=O)/C(=C2/Sc3ccccc3N2C)S/C1=N\c1ncn[nH]1`?
ANO1 activ: inactive; RTF Ca sens inh: -3.9; cardiac RTF act: 6.0; CRFBP-R2 block: 21.3; CRFR2-BP ag: 8.6; ANO1 block: inactive

Results for CCC(/C=C1\Oc2ccc(OC)cc2N1C)=C\c1sc2ccccc2[n+]1CCCS(=O)(=O)[O-] ?
ANO1 activ: inactive; RTF Ca sens inh: -11.0; cardiac RTF act: 76.8*; CRFBP-R2 block: 10.3; CRFR2-BP ag: 1.5

What do the screens show for `CCOC(=O)N1CCN(C(=O)COC(=O)c2ccc(Cl)nc2)CC1`?
ANO1 activ: inactive; RTF Ca sens inh: 3.7; cardiac RTF act: -4.4; CRFBP-R2 block: -5.8; CRFR2-BP ag: 5.2

Screening data from PubChem BioAssay.
